Experimental data reported in ChEMBL document CHEMBL4888484, “Replenishing the malaria drug discovery pipeline: Screening and hit evaluation of the MMV Hit Generation Library 1 (HGL1) against asexual blood stage Plasmodium falciparum ,using a nano luciferase reporter read-out” (2022).
The whole screen tested about 150,000 compounds, of which about 540 (0.36%) showed an effect of 50% or more. The entries come from a sample that favours strong results as a whole.

The compounds below were run on Plasmodium falciparum (assay: Primary screen in NF54 nanoGlo assay, in single point, at 2uM, 72h; a lower Z score goes with more inhibition). Details: timepoint 72 hour.
Type: functional, Erythrocyte
`CS(=O)(=O)CCc1ccc(N[C@H]2CCc3ccc(F)cc32)cc1` was tested, and the “% Inhibition” value was -8% and the Z score was 1.03.
`CCc1nccc(CN2CCC[C@H](CS(C)(=O)=O)C2)n1` was tested, and the “% Inhibition” value was -20% and the Z score was 2.11.
In the case of `COCCNC(=O)c1coc(CN2C(=O)COc3ccc(C(=O)COc4ccccc4)cc32)n1`, the “% Inhibition” value is reported as -6% and the Z score is reported as 0.84.
For `COc1c2c(cc3c1[C@H](CC(=O)Cc1ccccc1)[N+](C)(C)CC3)OCO2`, the “% Inhibition” value was -1% and the Z score was 0.08.
In the case of `COc1ccc(CNc2nc(-c3nnc(-c4ccccc4)o3)nc3ccccc23)cc1`, the “% Inhibition” value is reported as 55% and the Z score is reported as -10.02.
With `CCCCCc1c(C)nc2[nH]n(-c3ccccc3)c(=O)c2c1O` the “% Inhibition” value was 34% and the Z score was 2.26.
For `Cc1ccc(-c2cc(C(=O)N(Cc3cccs3)[C@H]3CCS(=O)(=O)C3)no2)cc1F`, the “% Inhibition” value was -11% and the Z score was 2.15.
In the case of `Cc1ccc([C@H]2C=NN(c3ccc(Br)cc3)C2=O)cc1`, the “% Inhibition” value is reported as 76% and the Z score is reported as -2.14.
`CCN1CCN(c2c(CN(C(=O)NC3CCCCC3)C(C)C)c(C)nn2-c2cccc(F)c2)CC1` was tested, and the “% Inhibition” value was -10% and the Z score was 1.04.
`O=C1CCCN1Cc1ncnn1Cc1ccc2c(c1)OCO2` was tested, and the “% Inhibition” value was -4% and the Z score was 0.57.
For `Nc1ccc(F)cc1NC(=O)c1coc(-c2ccccc2)n1`, the “% Inhibition” value was -10% and the Z score was 1.7.
`C[C@@H](CNC(=O)C(C)(C)C)c1ccccc1` was tested, and the “% Inhibition” value was -10% and the Z score was 0.9.
With `CC(C)N(CC(=O)Nc1nccs1)C(=O)COCc1ccccc1` the “% Inhibition” value was -7% and the Z score was 0.71.
With `CC(C)c1ccc(-c2nc(CN3CCCCC3)cc(CN3CCCCC3)c2O)cc1` the “% Inhibition” value was 96% and the Z score was -15.06.
For `COc1ccc(OC)c([C@@H]2CCCN2c2nnc(-c3ccccn3)s2)c1`, the “% Inhibition” value was -13% and the Z score was 2.07.
`CC1CCCN(C(C)CNC(=O)CCNC(=O)C2CC2C)C1` (configuration not stated) was tested, and the “% Inhibition” value was -5% and the Z score was 0.79.
With `CCOc1ccc(-[n+]2cc(-c3ccccc3)n3c2CCC3)cc1` the “% Inhibition” value was 68% and the Z score was -6.48.
With `COc1cccc(C(=O)N2CCC([C@]3(CCC(C)C)NC(=O)N(CCN(C)C)C3=O)CC2)c1OC` the “% Inhibition” value was -8% and the Z score was 1.37.
For `Cc1cc(C(=O)N(CC2CCC2)CC(F)(F)F)[nH]n1`, the “% Inhibition” value was -10% and the Z score was 1.63.
For `Fc1ccc(N2CCN(c3nn4cnnc4c4ccccc34)CC2)cc1`, the “% Inhibition” value was -10% and the Z score was 1.31.
`CS(=O)(=O)N1C[C@H]2CC[C@@H](C1)N(C(=O)c1ccc3[nH]nnc3c1)C2` was tested, and the “% Inhibition” value was -7% and the Z score was 1.17.
In the case of `CCc1nc(CCNC(=O)Cc2sc(N)nc2C)no1`, the “% Inhibition” value is reported as -22% and the Z score is reported as 2.33.
For `Cc1cccc(Cl)c1NC(=O)N1CCS(=O)(=O)[C@@H](C)C1`, the “% Inhibition” value was -5% and the Z score was 0.54.
`Cc1ccc(C(=O)N2CCCC[C@H]2c2nnc(-c3ccncc3)[nH]2)cn1` was tested, and the “% Inhibition” value was -12% and the Z score was 2.36.
In the case of `CCOc1ccc(N2C[C@@H](C(=O)NCCc3ccco3)CC2=O)cc1`, the “% Inhibition” value is reported as 0% and the Z score is reported as -0.05.
`Cc1cccc(S(=O)(=O)Nc2ccc3nc(NC(=O)c4ccccc4)sc3c2)c1` was tested, and the “% Inhibition” value was 37% and the Z score was -0.65.
With `CCCN1CCCC[C@H]1C(=O)NCCCn1ccnc1` the “% Inhibition” value was -6% and the Z score was 1.01.
For `CNC(=O)c1[nH]nc2c1CN(CC(=O)Nc1cccc(C)c1C)CC2`, the “% Inhibition” value was -5% and the Z score was 0.76.
For `COc1cc2c(cc1OC)CN(C(=O)c1ccc(N3CCOCC3)nc1)CC2`, the “% Inhibition” value was 2% and the Z score was -0.32.
For `CCN1CCN(c2cccc(NC(=O)c3cc(F)cc4c(=O)c5cc(F)ccc5[nH]c34)c2)CC1`, the “% Inhibition” value was 95% and the Z score was -17.54.
For `Cc1cc(NC(=O)c2ccccc2C(=O)c2ccc(Cl)cc2)ccc1N1CCCC1=O`, the “% Inhibition” value was -10% and the Z score was 1.56.
For `CCOc1cc(Cl)ccc1C(=O)NC1CCN(C[C@H]2CCOC2)CC1`, the “% Inhibition” value was 38% and the Z score was -0.42.
With `COc1cc(Br)c(NC(=O)N(C)CC(C)C)cc1OC` the “% Inhibition” value was -13% and the Z score was 1.89.
For `O=C(c1ccccc1)c1ccc(O)c(CN2CCCN(c3ccc(C(F)(F)F)cn3)CC2)c1O`, the “% Inhibition” value was 84% and the Z score was -8.75.
`CC(=O)Oc1ccc(N2C(=O)[C@@H]3[C@H](Cc4ccccc4)N[C@]4(C(=O)Nc5c4ccc(Cl)c5C)[C@@H]3C2=O)cc1` was tested, and the “% Inhibition” value was -4% and the Z score was 0.38.
`O=C(N[C@@H](Cn1nccn1)c1ccccc1)c1cc(Br)ccc1Cl` was tested, and the “% Inhibition” value was 57% and the Z score was -6.89.
For `CC(C)(C)c1cc(CN2CCC3(CC2)[C@H](O)C[C@@H]3O)n[nH]1`, the “% Inhibition” value was -1% and the Z score was 0.15.
In the case of `Cc1cccc2ncnc(N(C)C3CC[S+]([O-])CC3)c12` (configuration not stated), the “% Inhibition” value is reported as 3% and the Z score is reported as -0.52.
With `COCCN1CC[C@H](c2ncnn2C2CCCCC2)C1` the “% Inhibition” value was -7% and the Z score was 1.3.
In the case of `COc1ccc(-c2cc(C(=O)N[C@H]3CCN(c4ccc(=O)n(C)n4)C3)c(C)n2C)cc1`, the “% Inhibition” value is reported as 67% and the Z score is reported as -11.23.
In the case of `COc1ccc(CC(=O)N2C3COCC2C3)nc1`, the “% Inhibition” value is reported as 33% and the Z score is reported as -3.69.
For `C[C@@H](c1nc(C(C)(C)C)no1)N1CCN(C(c2ccccc2)c2ccccc2)CC1`, the “% Inhibition” value was -18% and the Z score was 1.54.
With `O=C(Cn1nnc2ccccc21)N(Cc1ccccc1)C1(C(=O)Nc2ccc3c(c2)OCO3)CCCCC1` the “% Inhibition” value was 50% and the Z score was -5.71.
With `CCN(CCN(C)C)C(=O)c1cccc(-c2ncccc2C)c1` the “% Inhibition” value was -6% and the Z score was 0.81.
With `CC[C@@](C)(CNC(=O)COCc1cccc(OC)c1)N1CCOCC1` the “% Inhibition” value was -4% and the Z score was 0.5.
For `Cc1nsc2ncc(C(=O)N3CCCCC3)c(N3CCC(C(=O)Nc4cc(F)ccc4F)CC3)c12`, the “% Inhibition” value was 5% and the Z score was -0.78.
`C[C@H](Nc1nc(N2CCCCC2)nc2ccccc12)c1ccccc1` was tested, and the “% Inhibition” value was 40% and the Z score was -5.78.
In the case of `CCc1nc(C)c(C(=O)N(C)Cc2csc(-c3ccccc3)n2)s1`, the “% Inhibition” value is reported as -4% and the Z score is reported as 0.61.
In the case of `c1cc(CN2CCC[C@H](CN3CCCC3)C2)co1`, the “% Inhibition” value is reported as -3% and the Z score is reported as 0.59.
For `COc1cc(NC(C)(C)CN2CCOCC2)ncn1`, the “% Inhibition” value was -11% and the Z score was 0.99.
In the case of `CC(=O)Nc1ccc(-c2nc(-c3cccnn3)no2)c(C)c1`, the “% Inhibition” value is reported as -22% and the Z score is reported as 2.61.
With `Cc1ccccc1-c1oc(C)c(C)[n+]1[O-]` the “% Inhibition” value was 2% and the Z score was -0.28.
With `Cc1ccccc1CN[C@H]1CCCOCC1` the “% Inhibition” value was -4% and the Z score was 0.53.
For `O=C(Nc1nc2c(s1)CN(S(=O)(=O)c1c(F)cccc1F)CC2)c1ccco1`, the “% Inhibition” value was -5% and the Z score was 0.7.
With `O=C(ON1C(=O)CCC1=O)c1cc2ccccc2[nH]1` the “% Inhibition” value was 61% and the Z score was -0.88.
For `C[C@H](NC(=O)c1ccco1)c1cc2c(cc1Br)OCCCO2`, the “% Inhibition” value was 60% and the Z score was 0.9.
With `CCOc1ccc2nc(CN(Cc3cnn(C)c3)C3CC3)ccc2c1` the “% Inhibition” value was -7% and the Z score was 1.15.
For `CN1CCC(NCC[C@@H](Cc2ccccc2Cl)c2ccc(Cl)cc2)CC1`, the “% Inhibition” value was 72% and the Z score was -14.93.
For `CN(C)c1nc2cc(NC(=O)Cc3noc4ccccc34)ccc2o1`, the “% Inhibition” value was -15% and the Z score was 2.38.
With `Cc1nnc(CN(C)Cc2c[nH]cn2)s1` the “% Inhibition” value was 4% and the Z score was -0.58.
For `COc1ccc2c(c1)C(N1CCN(C(=O)CC(C)(C)C)CC1)=Nc1ccccc1O2`, the “% Inhibition” value was 1% and the Z score was -0.13.
In the case of `CC(C)(C)OC(=O)NC1CCCC1Nc1cnn(-c2ccccn2)c1` (configuration not stated), the “% Inhibition” value is reported as -13% and the Z score is reported as 1.28.
`CNc1nc(NCc2ccccc2)nc2ccccc12` was tested, and the “% Inhibition” value was 81% and the Z score was -8.4.
In the case of `CCN1CCN(Cc2cc3cc4c(cc3nc2-c2ccc(Cl)cc2)OCO4)CC1`, the “% Inhibition” value is reported as -10% and the Z score is reported as 1.95.
With `Cn1c(=O)c2c(-c3ccc(Br)cc3)n(-c3ccccn3)cc2n(C)c1=O` the “% Inhibition” value was -5% and the Z score was 0.83.
`NC(=O)c1ncc(Br)cc1N1CCC[C@H](F)C1` was tested, and the “% Inhibition” value was -6% and the Z score was 0.95.
In the case of `O=C(Cn1cc(S(=O)(=O)N2CCOCC2)ccc1=O)Nc1ccc(F)cc1Cl`, the “% Inhibition” value is reported as 4% and the Z score is reported as -0.76.
In the case of `COc1ccc(F)cc1S(=O)(=O)N1CCc2noc(N)c2C1`, the “% Inhibition” value is reported as 72% and the Z score is reported as -5.81.
`CC1(C)CN(Cc2nnc(C3CC3)o2)CCN1Cc1ccccc1` was tested, and the “% Inhibition” value was -3% and the Z score was 0.43.
`C=CC[C@]1(C(=O)O)CCCN(Cc2c(C)nn(CC)c2C)C1` was tested, and the “% Inhibition” value was -6% and the Z score was 1.
For `CCc1cnc(Cn2nc(-c3ccccc3)cc(C(F)(F)F)c2=O)o1`, the “% Inhibition” value was -6% and the Z score was 0.55.
In the case of `COc1ccc2nc(O)c(C(=O)Nc3ccc4c(c3F)CCNC4)cc2c1`, the “% Inhibition” value is reported as 99% and the Z score is reported as -18.01.
`COC[C@@H]1[C@H](C(=O)Nc2cc(OC)ccc2OC)CCC(=O)N1C` was tested, and the “% Inhibition” value was -12% and the Z score was 1.42.
With `COc1ccc(-c2n[nH]c3c2C(=O)C[C@@H](c2ccccc2)C3)cc1` the “% Inhibition” value was -5% and the Z score was 0.48.
`Cn1nccc1[C@@H]1CN(C(=O)NCc2ccon2)CCO1` was tested, and the “% Inhibition” value was -3% and the Z score was 0.43.
In the case of `Cc1nnc(C(C)NC(=O)C2(C)CCCN(C(=O)c3ccccc3)C2)o1` (configuration not stated), the “% Inhibition” value is reported as -7% and the Z score is reported as 0.99.
In the case of `Cn1ccnc1[C@@H]1CCCN1Cc1nccn1Cc1ccccc1`, the “% Inhibition” value is reported as 50% and the Z score is reported as -4.75.
For `C[C@@H](NC(=O)NC1CCc2[nH]cnc2C1)c1ccc(F)cc1` (some centres not stated), the “% Inhibition” value was -10% and the Z score was 1.89.
For `Cc1ccc2c(C3=CCN(C(=O)c4cnc5[nH]c(=O)[nH]c(=O)c5c4)CC3)c[nH]c2c1`, the “% Inhibition” value was 6% and the Z score was -1.15.
With `Cc1ccc(S(=O)(=O)c2c(NS(=O)(=O)c3ccc(F)cc3)n(C[C@H]3CCCO3)c3nc4ccccc4nc23)cc1` the “% Inhibition” value was 6% and the Z score was -0.71.
In the case of `Cn1ccnc1CN(Cc1cccnc1)C1CCCCCC1`, the “% Inhibition” value is reported as 2% and the Z score is reported as -0.44.
